Growth data for 15 molecules are collected here from PubChem BioAssay (NCI).

This is part of a sample that, as a whole, favours compounds with a hit. Of some 83,000 tested, about 20% had one in any assay.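 Compound tested at a single concentration for 48 hours in 96-well plates; a percent growth value below 10 was scored as active.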 Values without a mark were called inactive. Active and inactive are the calls of the source.

For the experiment, the system named is HL-60(TB) leukemia. In words: NCI-60 one-dose screen, 48 h (100 = growth as untreated, 0 = no growth, -100 = all killed). The conditions noted are these: 10 µM unless noted.

As to `COc1ccc(-c2cnnn2-c2cc(OC)c3c(c2)OCO3)cc1`, the growth was -32% (active). On to `Cc1cc2c(-c3nc4ccccc4[nH]3)c(O)c(O)cc2c(O)c1-c1c(C)cc2c(-c3nc4ccccc4[nH]3)c(O)c(O)cc2c1O`, for which the growth is -11.2% (active). Consider `OCC12CCCC(CO)(COC1)C2O` (stereo not given), for which the growth is 118%. With `CNC(=O)c1ccccc1Nc1nc(Nc2cc(OC)c(OC)c(OC)c2)ncc1Br`, the growth was 19%. Consider `CNC(=O)c1cncc(Cn2nc(C)c(NC(=O)c3ccc(COc4ccc(C(F)(F)F)cc4C)cc3)c2C)c1`, for which the growth is 63.6%. Turning to `COc1ccc(NC(=O)/C=C/c2ccc(Cl)c(Cl)c2)cn1`, the growth was 61.5%.

Consider `CCCCc1ccc(N=Nc2ccc(OCC[N+](C)(C)C)cc2)cc1`, for which the growth was 25.2%. On to `NC(Cc1ccc(O)c([N+](=O)[O-])c1)C(=O)O` (stereo not given), for which the growth is 114%. In the case of `c1ccc(/C(=N\Nc2ccc3ccccc3n2)c2ccccn2)cc1`, the growth is -29.8% (active). `CCOC(=O)C1CCc2c(ccc3ccccc23)N1CCC#N` (stereo not given): the growth is 110%. For the molecule `O=C1Nc2cc(-c3cccc([N+](=O)[O-])c3)ccc2/C1=C/c1ccc[nH]1`, the growth is 101%. `CS(=O)(=O)c1nccc(-c2c(-c3cccc(OCc4ccccc4)c3)nc3sccn23)n1`: the growth is 82.8%.

As to `O=c1oc2ccc(Br)cc2c(=O)n1-c1ccc(Cl)cc1F`, the growth is -32.8% (active).

Take `CC(=O)OC1CCC2(C)C(=CC3C4CCC(=O)C4(C)CCC32)C1` (stereo not given): the growth is 91%. With `CCCCCCC/C=C/[C@H]1O[C@]23C(=O)C[C@@]4(C[C@@H](OC5OC(CO)C(O)C(O)C5O)C[C@@H]4[C@H]2C=C1C)OC3=O` (stereo not given in full), the growth is -13.1% (active).
